Screens deposited in PubChem by National Center for Advancing Translational Sciences (NCATS).
In the library only some 6.2% were active in any assay of this set; here they are far more common.
Marburg entry inh: qHTS for inhibitors of binding or entry into cells for Marburg Virus; Potency, µM (highest dose often 37.8 µM), usual class: inhibitors; Marburg virus pseudotyped entry inhibition, cell reporter; actives 1.8% (n = 300,000); AID 540276, 2011; calls by dose curve; tested in HEK293 cells
Lassa entry inh: qHTS for Inhibitors of binding or entry into cells for Lassa Virus; Potency, µM (doses to about 37.9 µM), hits mostly inhibitors; Lassa virus pseudotype entry inhibition, cell reporter; actives 1.2% (n = 300,000); calls by dose curve; tested in HEK293 cells; note: nearly all actives have a fitted effect of over 50% in size
FMDV antiviral: High Throughput Screening for Foot and Mouth Disease Virus Antivirals. FMDV antiviral cell-based qHTS. Potency, µM (titrated, usually from 57.9 µM), usual class: inhibitors. actives 1.2% (n = 410,000); calls by dose curve; tested in HEK293T cells; note: read-out not given here; nearly all actives have a fitted effect of over 45% in size
HCMV inh: qHTS Assay for inhibitors of the human cytomegalovirus (HCMV); HFF cells, HCMV-luciferase reporter, 72 h; stronger effect = lower value; activity change, negative = inhibition, % at 57.5 µM; actives 4.5% (n = 410,000); in the data active = activity change below about -60%; inconclusive = no clear call, values can overlap the other calls; inactive = above about -39%
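HFF cells seeded 16 h at 37C, treated with compounds, infected with luciferase-reporter HCMV at MOI 1 PFU/cell; luciferase read at 72 h post infection, normalized to buffer-only and Salinomycin controls.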
Of the large screens only hits and unclear results are named; the others gave an inactive call.

CCCn1c(Sc2nnnn2-c2ccccc2)n[nH]c1=O	HCMV inh -106
O=C(COc1ccc(Cl)cc1Cl)Nc1ccccn1	Marburg entry inh inconclusive, Lassa entry inh 0.52µM, FMDV antiviral 1.6µM, HCMV inh -80
Cc1ccc(CNC(=O)CSCc2nc(-c3ccc(Cl)cc3)oc2C)cc1	none
Cc1cc(C)nc(NC(N)=NCCc2c[nH]c3ccccc23)n1	Marburg entry inh inconclusive, HCMV inh -97
COc1ccc(CCNC(=O)c2cc3c(=O)n4cccc(C)c4nc3n(CCCN3CCOCC3)c2=N)cc1	HCMV inh -95.4 (no result: Marburg entry inh, Lassa entry inh)
CC(=O)Nc1nc2c(ccc3ccccc32)s1	none (no result: Marburg entry inh, Lassa entry inh)
CCOC(=O)CSc1cccc2cccnc12	Marburg entry inh inconclusive, FMDV antiviral inconclusive, HCMV inh -87
O=c1c(C=NCCN2CCNCC2)c(O)n(C2CCCCC2)c(=O)n1C1CCCCC1	Marburg entry inh 21µM (no result: HCMV inh)
COc1ccc(-c2csc(=NCCO)n2-c2ccccc2)cc1	Marburg entry inh inconclusive, FMDV antiviral 18µM, HCMV inh inconclusive
Cc1ccc(NC(=O)c2ccccc2NS(=O)(=O)c2ccc(Cl)s2)cc1	Marburg entry inh 10µM, Lassa entry inh inconclusive, HCMV inh -98
Cc1sc(NC(=O)c2ccco2)c(C(c2cccnc2)N2CCN(CCO)CC2)c1C (stereo unspecified)	none (no result: Marburg entry inh, Lassa entry inh)
Cc1cc(C)c(NC(=O)CN(C)C(=O)CCN2C(=O)C3CCCCC3C2=O)c(C)c1 (stereo unspecified)	none (no result: Marburg entry inh, Lassa entry inh)
COc1ccc(N(CC(=O)N/N=C/c2ccc(-c3ccc([N+](=O)[O-])cc3)o2)S(=O)(=O)c2ccc(C)cc2)cc1	Marburg entry inh inconclusive, HCMV inh -68
COc1cccc(CNC(=O)CCc2c(C)c3cc4c(C)c(C)oc4cc3oc2=O)c1	none
CCCc1cc(C(=O)Cc2ccc(F)cc2)c(O)cc1O	none
COc1ccc(OC)c(NC(=O)Cn2cnc3onc(-c4ccc(Cl)cc4)c3c2=O)c1	Marburg entry inh inconclusive, FMDV antiviral inconclusive
CCOc1ccc(C2NC(=O)NC(C)=C2C(=O)OCc2ccccc2)cc1 (stereo unspecified)	FMDV antiviral inconclusive
O=C(c1cc(COc2ccc(F)cc2F)on1)N1CCCC(c2ccccc2)C1 (stereo unspecified)	Marburg entry inh inconclusive, Lassa entry inh 7.1µM, HCMV inh -63
CC1CCCCC1NC(=S)NC(=O)c1sc2ccccc2c1Cl (stereo unspecified)	none
COc1ccc(OCc2cccc(C(=O)Nc3cc(C)on3)c2)cc1	Marburg entry inh 5.8µM, Lassa entry inh inconclusive
COc1ccc(S[C@@H](CCN2CC[C@H](C)CCC2=O)c2ccccc2)cc1	none (no result: Marburg entry inh, Lassa entry inh)
COc1ccc2oc(C(=O)Nc3ccc(S(=O)(=O)N(C)C4CCN(C)CC4)cc3)c(C)c2c1	FMDV antiviral inconclusive, HCMV inh -112 (no result: Marburg entry inh, Lassa entry inh)
CN(C)S(=O)(=O)c1cccc(NC(=O)CCSc2ccc(Cl)cc2)c1	Marburg entry inh inconclusive, Lassa entry inh 10µM, HCMV inh inconclusive
CN(Cc1nc2ccccc2c(=O)[nH]1)C(=O)c1cccc(S(=O)(=O)N2CCc3ccccc32)c1	Marburg entry inh inconclusive, Lassa entry inh 4µM, HCMV inh -67
CC(C)CCC(CCNCc1ccccn1)c1ccc2c(c1)OCO2 (stereo unspecified)	none (no result: Marburg entry inh, Lassa entry inh)
C=CCn1c(SCC(=O)c2cc(C)n(C(C)COC)c2C)nc2sc(C)c(C)c2c1=O (stereo unspecified)	Lassa entry inh 9.2µM, FMDV antiviral inconclusive
Cc1cc(N2CCCC2)ccc1NC(=O)COc1cccc(C(F)(F)F)c1	HCMV inh -69.8 (no result: Marburg entry inh, Lassa entry inh)
O=C(c1ccc2c(c1)N(Cc1ccc(F)cc1)C(=O)c1ccccc1S2(=O)=O)N1CCCCCC1	HCMV inh inconclusive
Cc1ccc(-c2nn(-c3cc(N4CCNCC4)ccc3[N+](=O)[O-])c(=O)c3ccccc23)cc1	Marburg entry inh inconclusive, Lassa entry inh inconclusive, HCMV inh -68
Cc1cc(SCC(=O)N/N=C/c2ccccc2C(=O)O)c(C)cc1Br	none
Cc1nn(Cc2ccc(Cl)c(Cl)c2)c(C)c1NC(=O)c1cc(-c2ccc3c(c2)OCO3)on1	Marburg entry inh 6.5µM, Lassa entry inh inconclusive, FMDV antiviral inconclusive, HCMV inh -73
CCC1(C2CCN(Cc3cccc4ccccc34)CC2)NC(=O)N(Cc2ccc3c(c2)OCO3)C1=O (stereo unspecified)	none (no result: Marburg entry inh, Lassa entry inh, HCMV inh)
COC(=O)c1c(NC(=O)c2ccc(C)cc2)sc(Cc2ccccc2)c1C	none
CCOC(=O)CNC(=O)N(C)[C@H]1C[C@H]2c3[nH]c4ccccc4c3CCN2C(=O)[C@H]1[C@H](C)O	none (no result: Marburg entry inh, Lassa entry inh)
C[N+](=O)C1C(=O)Nc2ccccc21 (stereo unspecified)	none (no result: Marburg entry inh, Lassa entry inh, FMDV antiviral)
Oc1c(C(Nc2cccc(C(F)(F)F)c2)c2cccnc2)ccc2cccnc12 (stereo unspecified)	Marburg entry inh inconclusive, Lassa entry inh inconclusive
CCCNC(=O)c1ccc(C)c(NC(=O)C2=C(C)OCCS2)c1	HCMV inh -77
C[C@H](O)[C@@H]1CN2CCc3c([nH]c4ccc(-c5ccc6c(c5)OCO6)cc34)[C@@H]2C[C@@H]1N(C)C(=O)NC1CCCCC1	HCMV inh -86 (no result: Marburg entry inh, Lassa entry inh)
CC(=O)O[C@@]12CO[C@@H]1C[C@@H](O)[C@@]1(C)C(=O)[C@H](O)C3=C(C)[C@@H](OC(=O)[C@H](O)[C@@H](NC(=O)c4ccccc4)c4ccccc4)C[C@@](O)([C@@H](OC(=O)c4ccccc4)C12)C3(C)C (stereo partly specified)	HCMV inh inconclusive (no result: Marburg entry inh, Lassa entry inh)
COc1ccccc1OCCCCN1CCN(c2ccccc2OC)CC1	none
O=C(N/N=C/c1cc([N+](=O)[O-])ccc1O)c1cccc2ccccc12	HCMV inh -112 (no result: Marburg entry inh, Lassa entry inh, FMDV antiviral)
COc1ccc(OC)c(S(=O)(=O)N2CCC(C(=O)Nc3cc(C)ccc3C)CC2)c1	Marburg entry inh inconclusive, Lassa entry inh inconclusive, HCMV inh -93.1 (no result: FMDV antiviral)
COc1ccc(CC(=O)NCc2cccc(CNC(=O)Cc3ccc(OC)c(OC)c3)c2)cc1OC	none (no result: Marburg entry inh, Lassa entry inh)
Clc1ccc(OCCn2c(-c3ccco3)nc3ccccc32)cc1	HCMV inh -75
COCCn1c(SCCOc2ccccc2)nc2ccccc2c1=O	Marburg entry inh inconclusive, FMDV antiviral 25.1µM
NNC(=O)c1cc2c(N3CCC(Cc4ccccc4)CC3)ncnc2s1	Lassa entry inh 10µM, FMDV antiviral 14µM, HCMV inh inconclusive
CCn1c(C(=O)NCc2ccccc2Br)cc2oc3ccccc3c21	Marburg entry inh inconclusive, HCMV inh -70.7 (no result: Lassa entry inh)
COC(=O)c1cc(OC)c(OC)cc1NC(=O)c1ccco1	FMDV antiviral inconclusive
COc1ccc(C(=O)N(Cc2ccccc2)c2cccc(C)c2)cc1	HCMV inh -60 (no result: Marburg entry inh, Lassa entry inh)
O=C(NC1CCN(Cc2ccccc2)CC1)c1cccc(S(=O)(=O)Nc2ccc(Br)cc2)c1	Marburg entry inh inconclusive, Lassa entry inh inconclusive, HCMV inh -68.6
O=C(Nc1cccc(Cl)c1)c1csc(C(O)c2cccc(C(F)(F)F)c2)n1 (stereo unspecified)	none (no result: Marburg entry inh, Lassa entry inh, FMDV antiviral)
CCCCOc1ccc(CSC(CC(=O)O)C(=O)O)cc1 (stereo unspecified)	none
COc1cccc(C(=O)C(=O)NC(C)(C)C)c1	none (no result: Marburg entry inh, Lassa entry inh, FMDV antiviral)
CCC(=O)Nc1cccc(C2=NOC3(C2)C[C@@H](C(N)=O)N(C(=O)CC(c2ccccc2)c2ccccc2)C3)c1 (stereo partly specified)	HCMV inh -66.7 (no result: Marburg entry inh, Lassa entry inh)
Cc1cccn2c(=O)c3cc(C(=O)NCCN4CCOCC4)c(=N)n(CCN4CCOCC4)c3nc12	Marburg entry inh inconclusive
Nc1ncnc(Sc2ccccc2)c1[N+](=O)[O-]	none
COC(=O)c1c(OCCN2CCCCC2)cc(=O)n2c1CCN(Cc1cccc3nccnc13)CC2	none (no result: Marburg entry inh, Lassa entry inh, HCMV inh)
CC(=O)Nc1ccc(CN(C)c2c(C)nc3ccc(C(=O)N4CCN(c5ccccc5)CC4)cn23)cc1	none (no result: Marburg entry inh, Lassa entry inh)
